What all share (experiment): NCI-60 one-dose screen, 48 h (100 = growth as untreated, 0 = no growth, -100 = all killed)
Common to all, as to conditions: 10 µM unless noted

Experiment [1] has as its system NCI-H23 lung.
Experiment [2] has as its system NCI-H226 lung.
The subject of experiment [3] is NCI-H322M lung.
Experiment [4] relates to HOP-62 NSCLC.
Experiment [5] concerns NCI-H460 lung.
The subject of experiment [6] is HOP-92 NSCLC.
In experiment [7] the test system is NCI-H522 lung.
The subject of experiment [8] is A549/ATCC NSCLC.
Experiment [9] deals with 786-0 renal.
Experiment [10] deals with COLO 205 colon.
For experiment [11], the system named is DU-145 prostate.
Experiment [12] concerns K-562 leukemia.
Experiment [13] deals with MALME-3M melanoma.
Experiment [14] concerns MDA-MB-231 breast.
The test system of experiment [15] is RXF 393 renal.
In experiment [16] the test system is SF-268 CNS.
The subject of experiment [17] is SF-295 CNS.
In experiment [18] the test system is SF-539 CNS.
Experiment [19] relates to UACC-257 melanoma.
The subject of experiment [20] is M14 melanoma.

The structures appear in SMILES notation. Compounds without any hit were thinned out: in the full panel of roughly 83,000, 20% have a hit.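 Compound tested at a single concentration for 48 hours in 96-well plates; a percent growth value below 10 was scored as active.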 Unmarked numbers belong to inactive results. Activity calls are given as the source filed them.

Consider seven compounds from PubChem BioAssay (NCI).

Consider `CC(C)C(=O)Nc1ncc(C(=O)NCCN(Cc2ccccc2)C(=O)c2ccc(S(=O)(=O)Nc3ccccc3)cc2)s1`, for which the growth was 97.3% in [1]; 98% in experiment [2]; 98.9% in experiment [3]; 94.3% in [4]; 99.8% in [5]; 106% in experiment [6]. For the same compound, the growth is 83.6% in [7]; 103% in experiment [8]; 96.6% in [9]; 118% in [10]; 109% in experiment [11]; 98.4% in experiment [12]. The growth in [13] was 111%; in [14], 96.5%; in [15], 95%; in experiment [16] it was 89.5%; in experiment [17] it was 100%; in [18], 89.3%. The figures for the growth in experiment [19] and in experiment [20] were 105% and 101%, respectively.
`O=C(N/N=C/c1ccccc1Cl)c1ccccc1Nc1ccnc(C(F)(F)F)c1`: the growth is 16% in experiment [1]; 3.35% (active) in experiment [2]; 6.53% (active) in [3]; 1.91% (active) in experiment [4]; 3.5% (active) in experiment [5]; -17.1% (active) in [6]. In addition, the growth in experiment [7] is -20.5% (active); in experiment [8], 7.28% (active); in experiment [9] it was -30.4% (active); in [10] it was -38% (active); in experiment [11], 29.4%; in [12] it was 4.98% (active). The growth in [13] is 5.72% (active); in experiment [14], -17.1% (active); in [15] it was -13.4% (active); in experiment [16], 14.1%; in [17], -41.1% (active); in experiment [18] it was 4.39% (active). Further, the figures for the growth in experiment [19] and in experiment [20] were -2.5% (active) and 23.1%, respectively.
Take `CCOC(=O)CSc1nc2sc3c(c2c(=O)n1-c1ccccc1)CCCCC3`: the growth in experiment [1] is 96.2%; in experiment [2], 93%; in experiment [3], 108%; in experiment [4], 97.6%; in experiment [5], 110%; in experiment [6] it was 104%. The growth in [7] is 80.4%; in experiment [8], 104%; in experiment [9], 109%; in experiment [10], 119%; in experiment [11], 108%; in experiment [12], 98.4%. Further, the growth in experiment [13] was 109%; in [14], 105%; in experiment [15], 119%; in experiment [16], 104%; in experiment [17], 96.3%; in experiment [18] it was 101%. The growth in [19] was 96.8%; in experiment [20], 108%.
`COc1cc(C2CC(c3cccc(Nc4ccncc4)c3)=Nc3c(N)ncnc3N2)cc(OC)c1OC` (stereo not given): the growth in experiment [1] was 95.5%; in [2], 89%; in [3], 92.2%; in experiment [4], 86.7%; in experiment [5], 95.9%; in [6], 76%. The growth in experiment [7] was 82.1%; in experiment [8], 84%; in [9], 95.9%; in [10], 96.6%; in experiment [11], 88.3%; in experiment [12] it was 29.3%. In addition, the growth in [13] is 83.7%; in [14], 91%; in experiment [15], 94.2%; in experiment [16] it was 79%; in [17], 95.5%; in [18], 94.8%. For the same compound, the growth was 88.2% in experiment [19] and 90.7% in experiment [20].
For the compound `Cc1c(N2CCCCC2)[nH]c2ccccc12`, the growth in experiment [1] was 108%; in experiment [2], 119%; in experiment [3], 104%; in experiment [4] it was 119%; in [5] it was 101%; in [6], 46.8%. For the same compound, the growth in experiment [7] was 90.2%; in [8] it was 89%; in [9], 103%; in experiment [10] it was 124%; in experiment [11], 120%; in experiment [12], 113%. For the same compound, the growth in experiment [13] is 121%; in experiment [14], 121%; in [15], 116%; in [16], 117%; in [17] it was 89%; in experiment [18], 121%. The growth in [19] is 94%; in experiment [20] it was 105%.
For the compound `O=C1NCCN1/N=C/c1c(Cl)n(Cc2ccc(Cl)cc2)c2ccccc12`, the growth in [1] was 98.2%; in experiment [2], 64.8%; in experiment [3] it was 110%; in [4], 136%; in experiment [5], 41.4%; in experiment [6] it was 62.8%. In addition, the growth in experiment [7] was 93.9%; in experiment [8], 70%; in [9], 96.5%; in [10] it was 75.2%; in [11], 89.4%; in experiment [12], 65.2%. The growth was 150% in experiment [13]; 73.9% in experiment [14]; 69.4% in experiment [15]; 104% in [16]; 74.2% in experiment [17]; 87.2% in experiment [18]. In addition, the growth in [19] was 64.6%; in [20], 114%.
As to `O=C(NC1CCCCCC1)c1ccc2c(=O)n3c(nc2c1)CCCCC3`, the growth is 97.7% in experiment [1]; 106% in experiment [2]; 90.7% in [3]; 99.2% in [4]; 101% in [5]; 84.6% in [6]. Besides, the growth was 103% in experiment [7]; 97% in experiment [8]; 106% in [9]; 102% in experiment [10]; 94.3% in experiment [11]; 89% in experiment [12]. Also, the growth in experiment [13] is 91.1%; in [14] it was 100%; in [15], 105%; in experiment [16], 110%; in experiment [17], 116%; in experiment [18] it was 89.2%. Also, the growth in experiment [19] is 112%; in [20], 110%.
